# Test results from the supplement of paper PMC6607015.
# Where a name gives a salt, the structure may show the parent alone.
# How the values were obtained:
# Conditions in all cases: compound concentration in added solution (µM; 5 µl added to 20 µl cells): 10; 18 h
# A431 [1] = test: LBPA endosome anti-LBPA integrated intensity (sum per cell), Z-score; higher = more LBPA staining
# Summary of the method: (§1)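 The data are Z-scores, normalised in AcuityXpress, of integrated LBPA or filipin intensity in each cell, either whole-cell or restricted to LBPA endosomes. HeLa MZ or A431 cells, 3,500 per well in 20 µl, were seeded onto 5 µl of 10 µM compound solution in duplicate 384-well plates and incubated 18 h. Fixed cells were stained and imaged, with intensities extracted by MetaXpress segmentation.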
# HeLa MZ [2] = test: as above
# Summary of the method: as §1
# A431 [3] = test: whole-cell filipin (free cholesterol) integrated intensity, Z-score; higher = more cholesterol staining
# Summary of the method: as §1
# HeLa MZ [4] = test: as above
# Summary of the method: as §1
# A431 [5] = test: filipin (cholesterol) integrated intensity within LBPA endosomes, Z-score; higher = more cholesterol in LBPA endosomes
# Summary of the method: as §1
# HeLa MZ [6] = test: as above
# Summary of the method: as §1
SMILES,LBPA endosome anti-LBPA integrated intensity (z-score) (A431 [1]),LBPA endosome anti-LBPA integrated intensity (z-score) (HeLa MZ [2]),whole-cell filipin (z-score) (A431 [3]),whole-cell filipin (z-score) (HeLa MZ [4]),filipin (z-score) (A431 [5]),filipin (z-score) (HeLa MZ [6])
C#C[C@]1(O)CC[C@H]2[C@@H]3CCC4=CCCC[C@@H]4[C@H]3CC[C@@]21C [Lynestrenol],-0.602,-1.13,-1.14,-0.677,-0.563,-0.697
CCCCc1nc(Cl)c(CO)n1Cc1ccc(-c2ccccc2-c2nnn[nH]2)cc1 [Losartan],-0.107,-0.132,0.421,-0.132,-0.313,-0.537
Cc1cc(=O)oc2cc(O)ccc12 [Hymecromone],-0.504,-0.0954,-0.674,-0.684,-0.459,-0.528
COc1c(N2CCNC(C)C2)c(F)cc2c(=O)c(C(=O)O)cn(C3CC3)c12 (stereo not drawn) [Gatifloxacin],-0.517,0.0619,-0.124,0.333,-0.446,0.0101
CCCCN1CCCCC1C(=O)Nc1c(C)cccc1C (stereo not drawn) [Bupivacaine hydrochloride],-0.317,-0.117,-0.729,-0.969,-0.543,-0.511
CC(=O)NS(=O)(=O)c1ccc(N)cc1 [Sulfacetamide sodic hydrate],-0.453,-0.433,-0.701,-0.53,-0.475,-0.628
CC(CN(C)C)C(C)(O)Cc1ccc(Cl)cc1 (stereo not drawn) [Clobutinol hydrochloride],-0.559,0.835,-0.328,-0.426,-0.624,-0.205
CCOc1nc2cccc(C(=O)O)c2n1Cc1ccc(-c2ccccc2-c2nnn[nH]2)cc1 [Candesartan],-0.346,0.346,0.0521,0.386,-0.389,-0.218
CCN(CC)Cc1cc(Nc2ccnc3cc(Cl)ccc23)ccc1O [Amodiaquin dihydrochloride dihydrate],2.13,2.23,0.894,-0.209,1.78,1.72
C=CC(N)CCC(=O)O (stereo not drawn) [Vigabatrin],-0.513,-0.602,-1.01,-0.729,-0.566,-0.59
O=C(O)CNC(=O)C(CS)Cc1ccccc1 (stereo not drawn) [Thiorphan],-0.785,-1.92,-0.897,-0.571,-0.691,-0.682
Cc1c(NC(C)C)c(=O)n(-c2ccccc2)n1C [Isopyrin hydrochloride],-0.574,-1.29,-0.495,-0.424,-0.515,-0.531
CS(=O)(=O)OCCCCOS(C)(=O)=O [Busulfan],-0.537,-0.499,-0.466,0.544,-0.535,-0.476
CN(C)[C@@H]1C(O)=C(C(N)=O)C(=O)[C@@]2(O)C(O)=C3C(=O)c4c(O)cccc4[C@@](C)(O)[C@H]3C[C@@H]12 [Tetracycline hydrochloride],-0.508,0.0873,-0.872,-0.867,-0.521,-0.698
COc1ccc2cc(CCC(C)=O)ccc2c1 [Nabumetone],-0.302,0.891,-0.304,0.488,-0.495,-0.175
Cn1cnc2c1c(=O)[nH]c(=O)n2C [Theobromine],-0.566,-1.37,-0.361,-0.586,-0.492,-0.483
CCn1nc(C(=O)O)c(=O)c2cc3c(cc21)OCO3 [Cinoxacin],-0.298,0.452,-0.393,-0.0614,-0.442,-0.322
O=C(O)c1cccnc1 [Niacin],-0.578,-1.61,-0.557,-0.648,-0.464,-0.617
CC(C)(C)NC(=O)[C@H]1CC[C@H]2[C@@H]3CC[C@H]4NC(=O)C=C[C@]4(C)[C@H]3CC[C@]12C [Finasteride],-0.353,-0.576,0.536,0.274,-0.256,-0.306
CCC(=O)O[C@]1(C(=O)SCF)[C@H](C)C[C@H]2[C@@H]3C[C@H](F)C4=CC(=O)C=C[C@]4(C)[C@@]3(F)[C@@H](O)C[C@@]21C [Fluticasone propionate],-0.0811,0.00943,0.193,-0.0272,-0.0798,-0.437
NS(=O)(=O)c1cc2c(cc1Cl)NCNS2(=O)=O [Hydrochlorothiazide],-0.538,-1.08,-0.757,-0.0813,-0.476,-0.419
CC1=C(C(=O)O)N2C(=O)[C@@H](NC(=O)[C@H](N)c3ccc(O)cc3)[C@H]2SC1 [Cefadroxil],-0.651,-1.02,-0.697,-0.675,-0.507,-0.626
Cc1cc(C(C)(C)C)c(O)c(C)c1CC1=NCCN1 [Oxymetazoline hydrochloride],-0.605,0.256,-0.84,-0.57,-0.491,-0.228
CC(=O)CC(c1ccc([N+](=O)[O-])cc1)c1c(O)c2ccccc2oc1=O (stereo not drawn) [Acenocoumarol],-0.507,-0.33,-0.704,-0.387,-0.49,-0.482

SMILES,LBPA endosome anti-LBPA integrated intensity (z-score) (A431 [1]),LBPA endosome anti-LBPA integrated intensity (z-score) (HeLa MZ [2]),whole-cell filipin (z-score) (A431 [3]),whole-cell filipin (z-score) (HeLa MZ [4]),filipin (z-score) (A431 [5]),filipin (z-score) (HeLa MZ [6])
O=C1Nc2ccc(Cl)cc2[C@@](C#CC2CC2)(C(F)(F)F)O1 [Efavirenz],-0.71,-0.896,-0.938,-0.668,-0.569,-0.836
C[C@H](CCC(=O)O)[C@H]1CC[C@H]2[C@@H]3[C@H](O)C[C@@H]4C[C@H](O)CC[C@]4(C)[C@H]3CC[C@]12C [Chenodiol],-0.496,-1.46,-0.897,-0.999,-0.575,-0.773
O=C(NCCNCC(O)COc1ccc(O)cc1)N1CCOCC1 (stereo not drawn) [Xamoterol hemifumarate],-0.337,-0.849,-0.403,-0.263,-0.407,-0.533
O=C(O)Cc1sc(-c2ccccc2)nc1-c1ccc(Cl)cc1 [Fentiazac],-0.661,-1.44,-0.809,-0.504,-0.591,-0.756
CC(N)C12CC3CC(CC(C3)C1)C2 (stereo not drawn) [Rimantadine Hydrochloride],-0.677,-0.134,-0.496,0.106,-0.59,-0.56
N[C@@H]1CONC1=O [D-cycloserine],-0.278,-0.4,-0.132,-0.322,-0.405,-0.523
OC(CCN1CCCC1)(c1ccccc1)C1CCCCC1 (stereo not drawn) [Procyclidine hydrochloride],-0.0883,0.3,0.506,0.736,0.0344,0.437
Nc1c(Br)cc(Br)cc1CN[C@H]1CC[C@H](O)CC1 [Ambroxol hydrochloride],-0.487,0.757,-0.529,-0.141,-0.428,-0.0836
CC(=O)c1ccc2c(c1)N(CCCN(C)C)c1ccccc1S2 [Acetopromazine maleate salt],1.92,2.14,0.736,-0.149,1.18,1.7
C=C1c2c(Cl)ccc(O)c2C(=O)C2=C(O)[C@]3(O)C(=O)C(C(N)=O)=C(O)[C@@H](N(C)C)[C@@H]3[C@@H](O)[C@H]12.O=C(O)c1cc(S(=O)(=O)O)ccc1O [Meclocycline sulfosalicylate],-0.505,-0.19,-0.811,-1.34,-0.554,-0.823
C[C@]12CC[C@@H]3c4ccc(O)cc4CC[C@H]3[C@@H]1CC[C@@H]2O [Estradiol-17 beta],-0.253,0.492,-0.4,-1.01,-0.426,-0.515
CN(C)[C@@H]1C(O)=C(C(N)=O)C(=O)[C@@]2(O)C(O)=C3C(=O)c4c(O)cccc4[C@@](C)(O)[C@H]3[C@H](O)[C@@H]12 [Oxytetracycline dihydrate],-0.525,-0.93,-0.872,-0.703,-0.537,-0.753
CCCCC(C)(O)C/C=C/[C@H]1[C@H](O)CC(=O)[C@@H]1CCCCCCC(=O)OC (mixture of isomers) [Misoprostol],-0.446,-0.811,0.395,-0.741,-0.436,-0.608
Nc1nc(=O)[nH]cc1F [Flucytosine],-0.468,-0.721,-0.313,-0.0984,-0.463,-0.623
OCCN1CCN(CCCN2c3ccccc3Sc3ccc(Cl)cc32)CC1 [Perphenazine],3.24,0.966,-0.472,-0.434,2.14,2.73
O=C1NCCN1c1ncc([N+](=O)[O-])s1 [Niridazole],-0.413,0.107,-0.918,-0.144,-0.517,-0.432
CN(C)CCN(Cc1ccccc1)c1ccccn1 [Tripelennamine hydrochloride],-0.213,1.28,0.0432,0.362,-0.29,0.335
O=c1[nH]cnc2c1ncn2[C@H]1CC[C@@H](CO)O1 [Didanosine],-0.649,-1.14,-1.2,-0.832,-0.585,-0.693
CCCCC(CC)CN1CN(CC(CC)CCCC)CC(C)(N)C1 (stereo not drawn) [Hexetidine],0.287,-1.15,1.01,-0.0808,0.351,-0.116
CCC1=C(C)CN(C(=O)NCCc2ccc(S(=O)(=O)NC(=O)N[C@H]3CC[C@H](C)CC3)cc2)C1=O [Glimepiride],-0.623,-0.491,-0.412,-0.0517,-0.467,-0.486
CCn1cc(C(=O)O)c(=O)c2cc(F)c(N3CCNCC3)nc21 [Enoxacin],-0.309,-0.0536,0.119,0.315,-0.364,-0.345
C[C@H]1C[C@H]2[C@@H]3CCC4=CC(=O)C=C[C@]4(C)[C@@]3(F)[C@@H](O)C[C@]2(C)[C@@]1(O)C(=O)CO [Betamethasone],-0.442,-0.354,-0.547,-0.354,-0.536,-0.463
CC(=O)N(CC(O)CN(C(C)=O)c1c(I)c(C(=O)NCC(O)CO)c(I)c(C(=O)NCC(O)CO)c1I)c1c(I)c(C(=O)NCC(O)CO)c(I)c(C(=O)NCC(O)CO)c1I (stereo not drawn) [Iodixanol],-0.538,-0.533,-0.268,-0.245,-0.464,-0.482
CCCc1cc(=O)[nH]c(=S)[nH]1 [Propylthiouracil],-0.571,-0.555,-0.7,-0.496,-0.538,-0.457
